# Results from ChEMBL document CHEMBL3988442, “University of Dundee, Small-Polar-MMV Screening Library” (2021).
# The campaign covered roughly 48,000 compounds. About 13,000 (27%) showed an effect of 50% or more. Some of the results follow.
# Tested on: Wolbachia pipientis
# Assay: Anti-Wolbachia Cell-Based Screen
# Format: functional
# Design: scale not given: in the data most compounds retested in dose-response had high values
# Conditions: 5 µM
row,SMILES,Percent Effect
1,CC(=O)N1CC2(CCN(Cc3ccc(Cl)cc3)C2)Cc2ccccc21 (centres undefined),116.3%
2,Cc1ncc2c(n1)CN(CC(=O)Nc1c(C)nn(C)c1C)CC2,114.4%
3,CC(NC(=O)NCCNc1cccc(F)c1C#N)c1nccs1 (centres undefined),-8.965%
4,COCCN1CCC(NC(=O)Cn2cc(C)c3ccccc32)CC1,-24.59%
5,Cc1cccc(C(=O)N2CCCSCC2CN2CCCC2)c1 (centres undefined),114.9%
6,CS(=O)(=O)N1CCC[C@]2(C[C@@H](Oc3ncccc3F)CO2)C1.O=C(O)C(F)(F)F,-13.76%
7,Cc1ccc(N(C)[C@@H]2CC[C@@H]3CN(C(=O)C4CCOCC4)C[C@@H]32)nn1,186.8%
8,CC(C)=CCN1CCC2(CC1)CC(=O)N(Cc1cc(F)cc(F)c1)C2,132.9%
9,CN(C)C(=O)COCc1ncn2c1CN(c1ncc(F)cn1)CCC2,5.015%
10,CC1CCN(S(=O)(=O)N2CCc3c(c(C(=O)O)nn3CC3CC3)C2)CC1,-12.69%
11,CCc1cnc(N2CCOC(CCOC)C2)nc1 (centres undefined),-10.95%
12,Clc1ccccc1C1(c2ccnc(-c3ccncc3)n2)CCNCC1,-9.027%
13,CC(=O)N[C@@H]1CN(Cc2ccccc2-n2nc(C)cc2C)C[C@H]1C(C)C,5.074%
14,CCn1cc(CN2CCCn3nc(CNC(=O)C4CCC4)cc3C2)cn1,6.964%
15,CN(Cc1cccnc1)[C@@H]1CN(C(=O)NC2CC2)[C@@H]2CCCO[C@H]12.O=C(O)C(F)(F)F.O=C(O)C(F)(F)F,101%
16,CC(C)[C@@H]1CN(CCCOc2ccc(F)cc2)C[C@H]1NS(C)(=O)=O,10.36%
17,Cc1ccc(C(=O)N2CCCc3c(c(=O)n(C)n3C)C2)o1,-7.196%
18,CN(C)c1ccc(C(=O)N2C[C@@H](CN3CCCCC3)[C@@H](CO)C2)cc1,-5.628%
19,COc1ccc(N2Cc3nc(=O)[nH]n3C2=O)cc1,-10.45%
20,CCCC(C)N(C)Cc1nnc(-c2ccco2)o1 (centres undefined),-4.256%
21,Cc1ccccc1NC(=O)NCC(C)(O)c1cccs1 (centres undefined),117.7%
22,CC(C)N(Cc1cccc(F)c1)Cc1nc2c(cnn2C)c(=O)[nH]1,-9.693%
23,Cc1cnc(C(=O)NCC2CCOc3ccccc3C2)cn1 (centres undefined),-13.56%
24,CN(Cc1cc[nH]n1)C(C(=O)O)c1ccc(Cl)cc1 (centres undefined),-11.22%
25,CC(C)CC(=O)NS(=O)(=O)c1ccc(C#N)cc1C(F)(F)F,112.6%
26,N#CCCCOc1cccc(CN2CCCC2c2ccc[nH]2)c1 (centres undefined),-9.513%
27,CCn1ncc(CN2CCc3nc(-c4cccnc4)nc(O)c3C2)c1C,89.32%

row,SMILES,Percent Effect
1,Cc1nn(C(C)C)c(C)c1NC(=O)c1ccc(F)cc1,-6.824%
2,N#CC1(NC(=O)c2nccc3ccccc23)CCC1,2.644%
3,Cc1c(Cl)cccc1S(=O)(=O)NCc1cnc(N(C)C)n1C,-2.35%
4,CC(C)(C)OC(=O)NC1CCC(NC(=O)c2ccc[nH]2)CC1 (centres undefined),-46.12%
5,N#Cc1ccnc(N2CCN(C(=O)c3ccc4c(c3)CCO4)CC2)c1,2.896%
6,CCNC(=O)C1CCCN(c2ccc(C#N)cc2C(F)(F)F)C1 (centres undefined),-8.319%
7,Cc1c(-c2nnc(SCC(=O)O)n2C(C)c2ccccc2)cnn1C (centres undefined),8.856%
8,CC(C)(O)CCc1cccc(C(=O)NCc2nccs2)c1,1.829%
9,CNC(=O)c1n[nH]c2c1C(c1cccc3nsnc13)CC(=O)N2 (centres undefined),1.687%
10,CN(C)C(=O)c1cccc(C[S+]([O-])CC(=O)NC2CCCC2)c1 (centres undefined),8.2%
11,CCc1noc(CC)c1CC(=O)N1CCC(C(=O)NC(C)C)CC1,-12.02%
12,Cc1ccc(C(CNC(=O)NCc2cc[nH]n2)N2CCOCC2)o1 (centres undefined),-7.152%
13,O=C(O)C(F)(F)F.O=S(=O)(c1ccccc1)N1CCC2(CCCN2Cc2cccc(Cl)c2)C1 (centres undefined),-34.27%
14,CCCc1nc(N(C)Cc2cnc(NC)nc2)c2cnn(C)c2n1,3.632%
15,CCN(Cc1cnn(C)c1)S(=O)(=O)N1CCCC1c1ccco1 (centres undefined),12.89%
16,COC(=O)CN(Cc1ccccc1C)C(=O)C1CCC1,9.342%
17,Cc1ccc(C(=O)N2CCC3(CCC(C(=O)NCC4CC4)O3)CC2)o1 (centres undefined),101.4%
18,CN(C)[C@@H]1CN(Cc2ccccc2O)C[C@H]1c1cn(C)c2ccccc12.Cl,136.4%
19,CN(C)CCOCC1CN(C(=O)N2CCCC2)Cc2ccnn2C1.O=C(O)C(F)(F)F.O=C(O)C(F)(F)F (centres undefined),-8.834%
20,CN(C)c1ccc(C(=O)Nc2cnn(Cc3ccccn3)c2)cc1,-12.03%
21,O=C(O)C(F)(F)F.O=C(c1cnoc1)N1CCC[C@]2(C[C@H](Oc3ncccc3F)CO2)C1,-8.736%
22,CCCc1cc(C(=O)N2CCOC(c3nc(-c4cccs4)no3)C2)no1 (centres undefined),6.079%
23,CC(C)NC(=O)N1C[C@H](OCc2cccnc2)[C@H]2COC[C@H]21.O=C(O)C(F)(F)F,112.7%
24,Cc1c(CN2CC[C@@H](N3CCC(O)CC3)[C@H](O)C2)[nH]c2ccc(Cl)cc12,105.3%
25,Cc1ccoc1CNC(C)c1nnc2n1CCCC2 (centres undefined),-17.53%
26,Cn1ccnc1CN1CCC2(CC1)CCN(c1ccccc1)C2=O.O=C(O)C(F)(F)F,113.1%
27,CC(C)CNC[C@H]1COCc2nc3cccnc3n21,-3.474%
